MEP2 TOR yeast: modulators of MEP2-GFP levels in yeast, primary screen, S. cerevisiae, multiplex flow cytometry, MLPCN library; S. cerevisiae MEP2-GFP strain, 3 h; 100% = DMSO control level; GFP response vs DMSO, % at 10 µM; hit rate 0.51% among 330,000;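 active = GFP response versus DMSO above a set limit, roughly screen mean plus 3 SD, cut at about 180% in these data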;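 note: median GFP fluorescence of the barcode-gated MEP2-GFP cells per well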
RPL19A TOR yeast: RPL19A-GFP expression modulators in yeast, primary screen, cell-based, S. cerevisiae, multiplex flow cytometry, MLPCN; percent response vs DMSO, % at 10 µM; S. cerevisiae RPL19A-GFP strain, 3 h; hits give low values; hit rate 0.3% among 330,000;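 active = percent response vs DMSO below 50%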;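 note: median channel GFP fluorescence of the barcoded RPL19A-GFP strain; lower means less RPL19A-GFP as with rapamycin TOR inhibition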
CIT2 TOR yeast: modulators of CIT2-GFP expression in yeast, primary screen, S. cerevisiae, GFP fusion, multiplex flow cytometry, MLPCN library; AID 2029, 2009; S. cerevisiae CIT2-GFP strain, 3 h; 100 means same as DMSO wells; GFP response vs DMSO, % at 10 µM; hit rate 0.065% among 320,000;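 active = GFP response relative to DMSO above a set limit, near the screen mean plus 3 SD, cut at about 150% in these data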;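 note: ratio of well median GFP fluorescence to mean of DMSO wells on the plate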
AGP1-GFP MLPCN: modulators of AGP1-GFP expression in yeast TOR pathway, primary screen, cell-based, multiplex flow cytometry, S. cerevisiae, MLPCN library; 3 h; GFP as percent of DMSO wells; GFP response vs DMSO, % at 10 µM; hit rate 0.02% among 320,000;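 active = GFP response relative to DMSO above a set limit, near screen average plus 3 SD, cut at about 150% in these data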;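 note: median GFP channel fluorescence of the gated AGP1 strain per well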
LAP4-GFP MLPCN: modulators of LAP4-GFP expression in yeast, primary screen, S. cerevisiae, multiplex flow cytometry, MLPCN library | 3 h; median GFP as percent of DMSO wells | GFP response vs DMSO, % at 10 µM | hit rate 0.34% among 320,000 | AID 2023, 2009;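 active = GFP response vs DMSO above a set limit, about the screen mean plus 3 SD, cut at about 150% in these data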
VLA-4 inh: inhibition in human VLA-4 binding assay, primary screen, VLA-4 allosteric modulator project, MLPCN library, flow cytometry, VLA-4 expressing cells; ligand binding flow cytometry; inhibition, % (about 7 µM as worked out from the volumes in the protocol); hit rate 0.2% among 330,000; AID 2557, 2010; in the data active = inhibition above about 50%
LAP4-GFP pick2: LAP4-GFP expression modulators in yeast, confirmation, cell-based, second cherry pick, flow cytometry; S. cerevisiae LAP4-GFP strain, 3 h; AID 2621, 2010; hit rate 20% among 590; shares compounds with LAP4-GFP MLPCN; GFP response vs DMSO, % at 10 µM;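 active = GFP signal as percent of the solvent control above about 150%, meaning raised reporter expression, limit read from the data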
MEP2-GFP pick2: modulators of MEP2-GFP levels in yeast, confirmation, S. cerevisiae, flow cytometry GFP, second cherry picks; shares compounds with LAP4-GFP MLPCN; S. cerevisiae MEP2-GFP strain, 3 h; GFP response vs DMSO, % at 10 µM; hit rate 10% among 590;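 active = GFP signal above 150% of the solvent control wells, that is a rise of more than half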;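 note: median channel GFP fluorescence of all gated yeast cells per well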
RPL19A-GFP pick2: RPL19A-GFP modulators in TOR pathway yeast, confirmation, cell-based, S. cerevisiae, flow cytometry, second cherry pick. shares compounds with LAP4-GFP MLPCN. hit rate 3% among 590. S. cerevisiae RPL19A-GFP strain, 3 h; hits give low values; 100% means same as DMSO wells. GFP response vs DMSO, % at 10 µM;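 active = under 65% GFP response relative to DMSO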;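 note: median GFP channel fluorescence per well over the all cells gate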
CIT2-GFP pick2: modulators of CIT2-GFP expression in yeast, confirmation, flow cytometry, second cherry pick, single plex. AID 2624, 2010. GFP response vs DMSO, % at 10 µM. shares compounds with LAP4-GFP MLPCN. hit rate 8% among 590. S. cerevisiae CIT2-GFP strain, 3 h; DMSO control wells read 100%;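 active = GFP response vs DMSO above about 150%, limit read from the data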;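 note: median green fluorescence per well over all gated yeast cells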
AGP1 GFP CP2: AGP1-GFP expression modulators, hit retest, confirmation, cell-based, flow cytometry, S. cerevisiae, cherry pick set 2 | 590 tested, under 10 active | shares compounds with LAP4-GFP MLPCN | percent response vs DMSO, % at 10 µM | S. cerevisiae AGP1-GFP strain, 3 h | AID 2643, 2010;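 active = over 150 percent of DMSO response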;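 note: median GFP channel fluorescence over all cells without mother daughter split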
Yeast autofluor: compound autofluorescence in yeast s288c, dose response, artefact control for yeast TOR pathway GFP screen, s288c strain; shares compounds with LAP4-GFP MLPCN; S. cerevisiae s288c, 520 nm autofluorescence, flow cytometry, 3 h; hits give high values; zero means same as solvent-only cells; fluorescence change (kMESF span) at 33 µM; 610 tested, under 10 active;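 active = fluorescence span over the dose series, or activity score, above about 33, limit read from the data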
Yeast autofl DR: autofluorescence of compounds in yeast s288c, dose response, artefact control for yeast TOR pathway GFP screen, primary hits, KU SAR, s288c parental | shares compounds with LAP4-GFP MLPCN | S. cerevisiae s288c parental, compound autofluorescence, flow cytometry, 3 h | fluorescence change (span) at 33 µM | 110 tested, under 10 active;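 active = fluorescence change span, or the activity score built from it, above 25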
TORC1 bypass gr: wild-type yeast growth inhibition sparing TORC1 bypass cells, mechanism study for yeast TOR pathway GFP screen, BY4741 wild type, TORC1 bypass strain | shares compounds with LAP4-GFP MLPCN | S. cerevisiae BY4741 spot growth rating, 48-72 h; hits give low values | growth rating (0-3) at 30 µM | 120 tested, under 10 active | AID 504456, 2011;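 active = growth rating at most 1 for wild type yeast while the TORC1 bypass strain still grows fully, rated 3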
Of the large screens only hits and unclear results are named; the others gave an inactive call (follow-up assays come after a bar, where shown). Only some compounds are listed: those with a hit (about 1.1% of all), similar ones and a draw of the others.

CC1CCN(C(=O)COC(=O)CCCN2C(=O)c3cccc4cccc(c34)C2=O)CC1	none
COC1=C(N)C(=O)c2nc(-c3nc(C(=O)O)c(C)c(-c4ccc(OC)c(OC)c4O)c3N)ccc2C1=O	LAP4-GFP MLPCN 218.4 | LAP4-GFP pick2 308.6 | MEP2-GFP pick2 251.5 | RPL19A-GFP pick2 inactive | CIT2-GFP pick2 349.1 | AGP1 GFP CP2 inactive
C[C@H](NC(=O)N1CCn2c1nc1ccccc12)C(=O)NCc1ccc(F)cc1	none
Cc1nn(-c2ccccc2[N+](=O)[O-])c(=O)c2ccccc12	none | LAP4-GFP pick2 inactive | MEP2-GFP pick2 inactive | RPL19A-GFP pick2 inactive | CIT2-GFP pick2 inactive | AGP1 GFP CP2 inactive
CC(C)NC(=O)COc1coc(CN2CCN(c3ccccc3F)CC2)cc1=O	none
Cc1ccc2nc(CCl)[n+]([O-])c(-c3ccccc3)c2c1	none
O=S(=O)(Nc1nc2ccccc2nc1N1CCN(CCO)CC1)c1cc(F)ccc1F	none
COc1ccc(/C=N/NC(=O)C(C)n2cnc3ccccc3c2=O)cc1 (centres undefined)	none
O=C(CCc1ccccc1)Nc1ncn[nH]1	none
Cc1ccc(N=c2ssnc2Cl)cc1	LAP4-GFP MLPCN 163 | LAP4-GFP pick2 inactive | MEP2-GFP pick2 inactive | RPL19A-GFP pick2 inactive | CIT2-GFP pick2 inactive | AGP1 GFP CP2 inactive | Yeast autofluor inactive
COc1ccccc1NS(=O)(=O)c1ccc(O)c(C(=O)OCC(=O)N2c3ccccc3CC2C)c1 (centres undefined)	none
CCc1ccc(OCC(=O)Nc2ccc3c(c2)OCCO3)cc1	none
NC(=O)c1ccc(NC(=O)COC(=O)c2ccc(Br)o2)cc1	none
CCOC(=O)C1=C(C)N(CCCC(=O)O)C(=O)NC1c1ccc(Br)cc1 (centres undefined)	none
COc1ccc(Cc2nnc(NC(C)=O)s2)cc1	none
Cc1ccc(-n2nc(C)c3c(C)c(CCC(=O)O)c(C)nc32)cc1C	none
O=C(Nc1ccc2c(c1)OCCO2)c1ccc(Cl)c([N+](=O)[O-])c1	LAP4-GFP MLPCN 157.7 | LAP4-GFP pick2 inactive | MEP2-GFP pick2 inactive | RPL19A-GFP pick2 inactive | CIT2-GFP pick2 inactive | AGP1 GFP CP2 inactive
Cc1cccn2c(=O)c3cc(C#N)c(=N)n(CCCN4CCOCC4)c3nc12	none | LAP4-GFP pick2 inactive | MEP2-GFP pick2 inactive | RPL19A-GFP pick2 inactive | CIT2-GFP pick2 inactive | AGP1 GFP CP2 inactive
O=C(NCc1ccccc1Cl)c1cc(=O)[nH]c2ccccc12	none
CCC1=Nc2cc(C(=O)NCc3ccco3)ccc2Sc2ccc(Cl)cc21	none
Cc1ccc(C(=O)N/N=C/c2ccc([N+](=O)[O-])s2)cc1	none
CC(=O)Oc1oc(-c2ccccc2)nc1C=Nc1ccccc1	none | Yeast autofluor inactive
C=CCOc1ccccc1CN1CCN(CCc2ccccc2)C(CCO)C1 (centres undefined)	none
ClC(Cl)(c1nnnn1-c1ccccc1)c1nnnn1-c1ccccc1	LAP4-GFP MLPCN 232.1 | LAP4-GFP pick2 264.5 | MEP2-GFP pick2 inactive | RPL19A-GFP pick2 inactive | CIT2-GFP pick2 inactive | AGP1 GFP CP2 inactive | Yeast autofluor inactive
O=C1C(Cl)=C(Nc2ccccc2O)C(=O)N1c1ccccc1	none | Yeast autofluor inactive
CCCCc1nc2cc(C(=O)NCCc3c(C)n[nH]c3C)ccc2o1	none
Cc1nc(C/C(=N\N)c2ccc(O)cc2O)cs1	none
CC1CC(C)CN(CCCNC(=O)c2cc3c(=O)[nH]c4ccccc4c3n2C)C1 (centres undefined)	none
O=C(CN1C(=O)C2CC=CCC2C1=O)Nc1nc(-c2ccc(F)c(F)c2)cs1 (centres undefined)	none
C=CCN1CCN(C(=O)c2ccc3c(c2)OCO3)CC1	CIT2 TOR yeast 157 | LAP4-GFP pick2 inactive | MEP2-GFP pick2 inactive | RPL19A-GFP pick2 inactive | CIT2-GFP pick2 inactive | AGP1 GFP CP2 inactive
CN=C1S/C(=C\c2ccc(SC)cc2)C(=O)N1C	none
COc1ccc(/C=C2\C(=O)ON=C2c2ccccc2)cc1OC	none
COc1ccccc1C1CCN(Cc2cccc3ccccc23)CC1	none
Cc1ccc(OCCNC(=O)CNC(=O)c2ccc(Cl)c([N+](=O)[O-])c2)cc1	none
O=C(COc1ccccc1)N1CCN(c2ncnc3c2cnn3-c2ccccc2)CC1	MEP2 TOR yeast 190 | Yeast autofluor inactive
CCOC(=O)c1ccccc1OC(=O)CS(=O)c1ccccc1[N+](=O)[O-] (centres undefined)	none

Screens: PubChem BioAssay, NMMLSC
